Structures are written as SMILES. A number with no mark means an inactive call. Calls come from the whole dose curve.
% is set by controls: 0 for no effect and ±100 for the full control effect.

Acetylcholinesterase (Homo sapiens), sequence (P22303 whole entry, looked up): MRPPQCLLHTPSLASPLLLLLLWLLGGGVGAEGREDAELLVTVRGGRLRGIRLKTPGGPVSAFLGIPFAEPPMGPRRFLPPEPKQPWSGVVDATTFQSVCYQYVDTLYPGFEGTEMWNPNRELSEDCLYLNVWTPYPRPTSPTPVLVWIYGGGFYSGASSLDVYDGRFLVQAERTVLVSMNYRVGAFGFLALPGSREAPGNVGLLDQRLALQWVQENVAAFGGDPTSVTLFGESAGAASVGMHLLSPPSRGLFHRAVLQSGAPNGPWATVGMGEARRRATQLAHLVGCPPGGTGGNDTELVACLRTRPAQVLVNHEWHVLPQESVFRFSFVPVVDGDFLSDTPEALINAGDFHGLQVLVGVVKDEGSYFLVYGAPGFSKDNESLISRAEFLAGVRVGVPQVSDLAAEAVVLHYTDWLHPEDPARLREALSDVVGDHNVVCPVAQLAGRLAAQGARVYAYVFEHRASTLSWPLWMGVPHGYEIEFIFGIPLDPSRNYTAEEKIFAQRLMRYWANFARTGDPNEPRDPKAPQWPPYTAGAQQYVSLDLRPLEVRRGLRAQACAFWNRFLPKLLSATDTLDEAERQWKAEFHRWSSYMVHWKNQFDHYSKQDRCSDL

The assay addresses Acetylcholinesterase (Homo sapiens) (UniProt P22303). Briefly: Acetylcholinesterase (AChE) small molecule antagonists: enzyme-based qHTS assay (AID 1347397). Note: nearly all actives have a fitted effect of over 55% in size. Conditions: Potency: AChE enzyme activity inhibition; outcome: AChE enzyme activity inhibition; series mostly up to 115 µM; activity change, negative = inhibition: at the top concentration. An outline of the steps:
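Enzyme inhibition was scored from DTNB-detected thiocholine formed by recombinant human AChE acting on acetylthiocholine. The 30 min compound preincubation and 10 min substrate reaction were both run at room temperature, with DMSO as vehicle control.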
In general terms: In qHTS, concentration-response curves come from the screen itself.
As for `C/C=C(\C)C#N`, the “activity change, negative = inhibition” value was 0.539%.
`CC(=O)OC(OC(C)=O)c1ccc([N+](=O)[O-])o1`: the “activity change, negative = inhibition” value was 0.136%.
The value for `Fc1ccc(C(c2ccc(F)cc2)N2CCN(C/C=C/c3ccccc3)CC2)cc1` was -0.135% [at 53 µM].
The value for `COC(=O)C1=C(C)NC(COC(N)=O)=C(C(=O)OC(C)C)C1c1cccc(Cl)c1Cl` (centres undefined) was -3.53% [at 53 µM]; that for `CCCCc1ccc2c(n1)[C@@H](c1ccc(OC)cc1C[C@H](C)C(=O)O)[C@H](C(=O)O)[C@H]2c1ccc2c(c1)OCO2` was 1.16%.
The value for `CCOc1ccc2ccccc2c1C(=O)N[C@@H]1C(=O)N2[C@@H]1SC(C)(C)[C@@H]2C(=O)O` was 0.266% [at 53 µM].
On to `O=C(NCCO[N+](=O)[O-])c1cccnc1`, for which the “activity change, negative = inhibition” value was 0.758% [at 53 µM].
The value for `CC(=O)Nc1ccc(OCCOCCOc2ccc(NC(C)=O)cc2)cc1` was 0.574% [at 53 µM]; that for `COCCOCCOCCOCCOC` was 0.196%.
The value for `O=C(O)[C@@H]1[C@H]2C[C@H]3c4[nH]c5ccccc5c4CCN3C[C@@H]2CC[C@@H]1O` was 0.139% [at 53 µM]; that for `CC1(C)CCC(C)(C)c2cc(C(=O)Nc3ccc(C(=O)O)cc3)ccc21` was -0.263%.
For `Nc1ccc(NC(=O)c2ccc(N)cc2)cc1`, the “activity change, negative = inhibition” value is -0.808%.
The result for `CNC(C)=O` reads 0.604%; that for `CC(C)c1ccc2oc3nc(N)c(C(=O)O)cc3c(=O)c2c1`, 0.401% [at 53 µM].
The value for `FC(F)(F)C(Cl)(Cl)Cl` was -0.136%; that for `O=S(O)(O)=S` was 0.136% [at 10.5 µM]; that for `C[C@@H](O)[C@H]1C(=O)N2C(C(=O)O)=C(SCCN=CN)C[C@H]12` was 1% [at 53 µM].
For `C#C[C@]1(O)CC[C@H]2[C@@H]3CCc4cc(OC5CCCC5)ccc4[C@H]3CC[C@@]21C`, the “activity change, negative = inhibition” value was -0.405% [at 53 µM].
As to `CCCCCCC(C)Nc1ccc(Nc2ccccc2)cc1` (centres undefined), the “activity change, negative = inhibition” value was -11.2%.

The values are drawn from PubChem BioAssay (Tox21).
